The target of experiment [1] is Lysosomal acid glucosylceramidase (Homo sapiens) (UniProt P04062). Briefly: Glucocerebrosidase-p2 (AID 348; in the data active = potency below about 10 µM; note: potency is the fitted concentration of half-maximal effect). Conditions: purified GBA, blue fluorogenic substrate, 40 min. In a few lines: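 Compounds titrated from 0.6 nM upwards against 0.2 nM enzyme in pH 5.9 citric acid/KH2PO4, taurocholate, tween-20; blue fluorogenic substrate 80 uM, 40 min room temperature, stopped and read Ex 365/Em 440 for AC50.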

Experiment [2] is described as follows: AP1 Signaling Pathway (AID 357).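 Note: ME-180 reporter cells stimulated with EGF at its EC50 level; % is set by controls: 0 for no effect and ±100 for the full control effect.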 The conditions noted are these: ME-180 AP-1-bla reporter, EGF-induced, beta-lactamase ratio, 5 h; at 7.69 µM (top of the series) unless noted. The method in brief: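 Beta-lactamase reporter under AP-1 response element, ME-180 background. Stimulus: EC50 EGF. Compound exposure 5 h, 37 °C. Detection: CCF4, 2.5 h RT, 460/530 nm. Values: AC50 from titration.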

Experiment [3] can be described thus: NFAT Signaling Pathway (AID 444).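 Note: carbachol stimulus at about its EC50 of 1 µM final; % is set by controls: 0 for no effect and ±100 for the full control effect.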 The conditions noted are these: Jurkat NFAT-bla M1, carbachol, beta-lactamase ratio, 5 h; at 7.69 µM (top of the series) unless noted. In a few lines:
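Read-out: CCF4 FRET ratio (460 nm/530 nm) after 1 h RT dye loading, used for %activity and AC50 from titration series. Cells: Jurkat NFAT-β-lactamase/M1 line, treated with compound plus 1 uM carbachol for 5 h, 37 °C.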

A short description of experiment [4]: Stat Signaling Pathway (AID 446).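 Note: ME-180 cervical cancer cells given 40 pM IL-6 alongside compound; SIE-controlled beta-lactamase reporter measured as 460/530 nm FRET emission ratio; % is set by controls: 0 for no effect and ±100 for the full control effect.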 Conditions: ME-180 SIE beta-lactamase reporter, IL-6 stimulated, 5 h; at 7.69 µM (top of the series) unless noted. The method in brief: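 ME-180 cells carrying a SIE-driven beta-lactamase reporter are stimulated with 40 pM IL-6 for 5 h at 37C in the presence of compound. The 460/530 nm FRET substrate ratio is read after 2.5 h at RT. Data are normalised to 300 pM IL-6 and to 125 nM JAK inhibitor controls.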

Experiment [5] has as its target Glucocorticoid receptor (Homo sapiens) (UniProt P04150). The experiment can be described thus: GR-EFC Redistribution (AID 451; calls by dose curve; note: potency is the fitted concentration of half-maximal effect). The conditions noted are these: CHO-K1 GR-EFC translocation, beta-gal luminescence, 2 h. In a few lines:
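Translocation of GR-ED fusion to nuclear EA restores b-gal, read by luminescence after 1 h room-temperature detection. Engineered CHO-K1 biosensor cells, 1,000/well, exposed 2 h at 37 C to titrations up to 46 uM final.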

For experiment [6], the target named is Mitogen-activated protein kinase 10 (Mus musculus) (UniProt Q61831). The experiment can be described thus: JNK3 AlphaScreen Assay (AID 530).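 Note: kinase came from lysate of stimulated human HepG2 cells; signal reports phosphorylation of biotinylated GST-cJun 1-79 at Ser73 with 10 µM ATP; % is set by controls: 0 for no effect and ±100 for the full control effect.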 Conditions: JNK3 lysate, c-Jun phosphorylation; series mostly up to 57.1 µM. The method in brief:
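Compound titrations were preincubated 15 minutes at room temperature with substrate, antibody and pre-activated JNK3-containing HepG2 lysate. Reactions were started with 10 uM ATP and stopped with EDTA-containing bead buffer for AlphaScreen detection.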

In experiment [7] the target is 3',5'-cyclic-AMP phosphodiesterase 4B (Homo sapiens) (UniProt Q07343). The experiment can be described thus: qHTS Assay for Inhibitors of PDE-IV (AID 607; active = well fitted activation curve with a large enough effect in the main read-out, with a control signal flat, not every such curve was filed as active; note: % of control where 0% means no effect). Conditions: HEK293 ACTOne CNG channel cells, membrane potential fluorescence; series mostly up to 22.9 µM. The method in brief: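 HEK293 ACTOne cells with CNG channel (1000/well), endogenous PDE4; membrane potential dye, compounds up to 22.9 uM final. Fluorescence Ex 535/Em 590; RO 20-1724 (100 uM final) as reference.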

The nature of experiment [8]: qHTS Assay for Lipid Storage Modulators (AID 1519; calls by dose curve). The conditions noted are these: Drosophila S3 cells, BODIPY lipid droplet/cell ratio, laser cytometry, cells loaded with oleic acid; for activity change, negative = inhibition: at 57.5 µM (top of the series). In a few lines: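 Cells seeded at 5,000 per well were treated with compounds over a concentration series and loaded with oleic acid (400 uM, as added). Lipid droplet fluorescence (488 nm excitation, 500-530 nm channel) was read by laser-scanning cytometry and normalized to 20 uM Triacsin C.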
(In general: In qHTS, concentration-response curves come from the screen itself.)

A short description of experiment [9]: Primary qHTS for small molecule stabilizers of the endoplasmic reticulum resident proteome: Secreted ER Calcium Modulated Protein (SERCaMP) assay (AID 1508630; active = well fitted curve in the direction sought with a large enough effect; an effect the other way counts as inactive or inconclusive; note: % is set by controls: 0 for no effect and ±100 for the full control effect). The conditions noted are these: SH-SY5Y GLuc-SERCaMP (Gaussia luciferase released on ER calcium loss) secretion, thapsigargin, luminescence; series mostly up to 38.4 µM. In a few lines:
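GLuc-SERCaMP-expressing SH-SY5Y cells, pretreated 16 h with compound, are challenged with thapsigargin to empty ER calcium stores; after 4 h, coelenterazine is added directly to the medium and luminescence is imaged.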

Experiment [10] deals with Cytochrome P450 3A4 (Homo sapiens) (UniProt P08684). The experiment can be described thus: qHTS Assay for Inhibitors and Substrates of Cytochrome P450 3A4 (AID 884; active = well fitted curve in the direction sought with a large enough effect; an effect the other way counts as inactive or inconclusive; note: % is set by controls: 0 for no effect and ±100 for the full control effect; nearly all actives have a fitted effect of over 50% in size). The conditions noted are these: recombinant CYP3A4, Luciferin-PPXE luminescence; series mostly up to 57.1 µM. In a few lines: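 20 nM human CYP3A4 with 25 uM Luciferin-PPXE (at KM) in 200 mM KPO4, preincubated 10 min with compound; NADPH regeneration started a 60 min RT reaction. Luciferin detected by luminescence, normalized to 57 uM ketoconazole as full inhibition.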

The target is the same in experiment [11]. The experiment can be described thus: qHTS Assay for Activators of Cytochrome P450 3A4 (AID 885; active = well fitted curve in the direction sought with a large enough effect; an effect the other way counts as inactive or inconclusive; note: nearly all actives have a fitted effect of over 65% in size; note: potency is the fitted concentration of half-maximal effect). Conditions: recombinant CYP3A4, Luciferin-PPXE luminescence, 60 min; series mostly up to 57.1 µM. The method in brief:
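Human CYP3A4 (20 nM) with Luciferin-PPXE at 25 uM (its KM) in 200 mM KPO4; 10 min compound preincubation, then NADPH regeneration and 60 min reaction at RT. Luciferin read by luminescence; normalized to 57 uM ketoconazole full inhibition.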

The target of experiment [12] is Cytochrome P450 2D6 (Homo sapiens) (UniProt P10635). Briefly: qHTS Assay for Inhibitors and Substrates of Cytochrome P450 2D6 (AID 891; active = well fitted curve in the direction sought with a large enough effect; an effect the other way counts as inactive or inconclusive; note: potency is the fitted concentration of half-maximal effect; nearly all actives have a fitted effect of over 60% in size). The conditions noted are these: recombinant CYP2D6, luciferin-ME EGE luminescence; series mostly up to 57.1 µM. The method in brief:
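Human CYP2D6 (5 nM) with 30 uM Luciferin-ME EGE (at Km) in 100 mM KPO4, compound preincubated 10 min, then NADPH regeneration system for 60 min at room temperature. Luciferin read by luminescence; normalized to 1.43 uM quinidine.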

Setting [13] is: measured here: cell count channel max response.
The mark [14] stands for this setting: measured here: lipid channel max response.

The source of these data is PubChem BioAssay (NCATS).

Records with an inconclusive call do not appear. Active and inactive are the calls of the source. Unless noted, calls come from the whole dose curve; as a rule, active = well fitted curve in either direction with a large enough effect (not every such curve was filed as active); inconclusive = small, poorly fitted or top-dose-only effect, or another doubt; inactive = flat fitted curve, though single readings scatter.

Glucocorticoid receptor (Homo sapiens), sequence (P04150 whole entry, looked up, the tested form may be a part): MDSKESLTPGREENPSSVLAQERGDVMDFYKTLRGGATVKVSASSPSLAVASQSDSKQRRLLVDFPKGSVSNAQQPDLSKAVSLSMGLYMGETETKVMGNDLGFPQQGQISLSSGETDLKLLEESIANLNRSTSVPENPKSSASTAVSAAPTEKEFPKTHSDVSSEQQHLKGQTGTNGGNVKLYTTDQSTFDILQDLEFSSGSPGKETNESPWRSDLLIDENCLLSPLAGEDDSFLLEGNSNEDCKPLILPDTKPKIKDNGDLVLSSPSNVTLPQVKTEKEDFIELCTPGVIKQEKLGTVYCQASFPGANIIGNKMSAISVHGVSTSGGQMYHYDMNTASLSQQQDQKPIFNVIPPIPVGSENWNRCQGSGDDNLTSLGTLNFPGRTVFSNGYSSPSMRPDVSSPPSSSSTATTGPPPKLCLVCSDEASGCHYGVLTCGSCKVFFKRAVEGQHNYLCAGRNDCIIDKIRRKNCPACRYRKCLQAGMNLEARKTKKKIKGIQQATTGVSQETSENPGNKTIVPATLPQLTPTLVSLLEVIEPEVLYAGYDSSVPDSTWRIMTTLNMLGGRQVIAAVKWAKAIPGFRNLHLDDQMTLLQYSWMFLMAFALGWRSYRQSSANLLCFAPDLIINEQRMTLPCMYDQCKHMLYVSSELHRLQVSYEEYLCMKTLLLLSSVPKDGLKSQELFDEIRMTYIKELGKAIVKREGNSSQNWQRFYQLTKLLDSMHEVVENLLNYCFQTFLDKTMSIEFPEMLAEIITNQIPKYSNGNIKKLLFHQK
3',5'-cyclic-AMP phosphodiesterase 4B (Homo sapiens), sequence (Q07343 whole entry, looked up): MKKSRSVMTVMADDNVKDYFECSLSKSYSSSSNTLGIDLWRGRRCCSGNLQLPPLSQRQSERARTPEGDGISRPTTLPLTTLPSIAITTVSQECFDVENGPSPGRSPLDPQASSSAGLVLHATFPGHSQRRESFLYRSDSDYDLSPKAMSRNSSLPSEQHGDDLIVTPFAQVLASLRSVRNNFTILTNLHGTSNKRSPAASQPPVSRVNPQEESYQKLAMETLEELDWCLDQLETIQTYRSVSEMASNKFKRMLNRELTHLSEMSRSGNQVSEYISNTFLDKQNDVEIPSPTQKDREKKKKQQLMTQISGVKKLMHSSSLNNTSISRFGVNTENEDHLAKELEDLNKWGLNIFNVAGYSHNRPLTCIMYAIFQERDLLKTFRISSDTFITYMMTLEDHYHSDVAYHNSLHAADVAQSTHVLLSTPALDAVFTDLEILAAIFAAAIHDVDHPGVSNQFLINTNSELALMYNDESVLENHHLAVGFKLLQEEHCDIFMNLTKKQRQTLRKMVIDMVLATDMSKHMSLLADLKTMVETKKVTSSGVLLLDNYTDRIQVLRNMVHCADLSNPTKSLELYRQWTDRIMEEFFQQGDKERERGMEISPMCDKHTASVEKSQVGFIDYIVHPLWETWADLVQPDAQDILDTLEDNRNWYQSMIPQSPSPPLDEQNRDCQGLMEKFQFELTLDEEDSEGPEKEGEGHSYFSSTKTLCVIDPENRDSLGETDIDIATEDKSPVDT
Cytochrome P450 3A4 (Homo sapiens), sequence (P08684 whole entry, looked up): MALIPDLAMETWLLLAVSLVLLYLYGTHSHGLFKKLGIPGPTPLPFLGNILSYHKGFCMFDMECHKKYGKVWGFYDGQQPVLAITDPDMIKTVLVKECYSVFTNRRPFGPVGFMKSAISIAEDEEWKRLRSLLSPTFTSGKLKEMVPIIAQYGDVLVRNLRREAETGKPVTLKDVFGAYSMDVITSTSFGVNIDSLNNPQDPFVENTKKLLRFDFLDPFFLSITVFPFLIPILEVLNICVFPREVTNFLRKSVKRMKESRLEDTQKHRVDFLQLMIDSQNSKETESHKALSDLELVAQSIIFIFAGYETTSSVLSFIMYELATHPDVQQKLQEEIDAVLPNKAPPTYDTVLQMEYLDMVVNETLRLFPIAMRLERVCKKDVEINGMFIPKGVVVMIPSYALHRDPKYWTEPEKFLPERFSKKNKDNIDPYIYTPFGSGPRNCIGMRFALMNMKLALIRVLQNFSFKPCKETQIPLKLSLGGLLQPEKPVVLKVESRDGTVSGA
Lysosomal acid glucosylceramidase (Homo sapiens), sequence (P04062 whole entry, looked up): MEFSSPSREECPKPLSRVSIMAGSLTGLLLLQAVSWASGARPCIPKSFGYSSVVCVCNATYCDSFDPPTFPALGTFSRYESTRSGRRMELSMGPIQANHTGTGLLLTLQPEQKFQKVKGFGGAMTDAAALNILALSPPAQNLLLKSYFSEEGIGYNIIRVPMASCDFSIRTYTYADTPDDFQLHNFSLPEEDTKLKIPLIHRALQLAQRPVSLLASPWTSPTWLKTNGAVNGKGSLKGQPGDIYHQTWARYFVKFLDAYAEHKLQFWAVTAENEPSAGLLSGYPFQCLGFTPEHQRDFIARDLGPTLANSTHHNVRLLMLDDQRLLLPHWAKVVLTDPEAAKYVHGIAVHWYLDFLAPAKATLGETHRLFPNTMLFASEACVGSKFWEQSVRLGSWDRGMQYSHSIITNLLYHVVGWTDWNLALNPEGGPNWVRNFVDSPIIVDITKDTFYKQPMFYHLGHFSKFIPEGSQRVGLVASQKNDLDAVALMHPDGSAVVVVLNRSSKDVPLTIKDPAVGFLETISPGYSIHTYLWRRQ
Cytochrome P450 2D6 (Homo sapiens), sequence (P10635 whole entry, looked up): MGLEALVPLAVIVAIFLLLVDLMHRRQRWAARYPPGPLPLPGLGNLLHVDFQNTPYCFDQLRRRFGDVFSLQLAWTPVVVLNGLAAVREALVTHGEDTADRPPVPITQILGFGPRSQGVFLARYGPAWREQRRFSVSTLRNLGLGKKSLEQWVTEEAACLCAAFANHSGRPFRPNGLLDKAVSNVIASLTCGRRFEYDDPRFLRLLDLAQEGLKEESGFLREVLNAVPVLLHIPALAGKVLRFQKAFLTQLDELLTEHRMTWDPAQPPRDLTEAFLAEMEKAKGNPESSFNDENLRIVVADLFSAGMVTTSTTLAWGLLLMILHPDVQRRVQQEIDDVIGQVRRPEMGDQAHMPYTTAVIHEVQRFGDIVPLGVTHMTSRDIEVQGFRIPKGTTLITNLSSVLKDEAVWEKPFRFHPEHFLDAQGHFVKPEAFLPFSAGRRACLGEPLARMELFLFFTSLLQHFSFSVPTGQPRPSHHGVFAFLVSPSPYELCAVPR

With `CS(=O)(=O)N1CCC[C@@]2(CCN(Cc3ccc(C#N)cc3)C2)C1`, the Potency in [1] was > 11.4 µM (inactive); in experiment [5] it was > 46 µM (inactive). Also, the activity change, negative = inhibition in [2] was 10.7% (inactive); in experiment [3], -5.85% (inactive); in experiment [8], 1.64% (inactive). Besides, the activity, negative = inhibition in experiment [4] was -6.21% (inactive). Besides, the Potency entry in [6] and in experiment [7] was “inactive” throughout. In addition, the max response in experiment [8] (setting [13]) is -0.832%; in [8] (setting [14]), -0.755%. Moreover, the result in experiment [9] was inactive.

Consider `O=C(c1cccc(F)c1)N1CCC2(CC1)CN(c1ncccn1)C2`, for which the Potency in [1] was > 11.4 µM (inactive); in experiment [5], > 46 µM (inactive); in experiment [11] it was 25.1 µM (active). In addition, the activity change, negative = inhibition is 1.82% (inactive) in experiment [2], -6.5% (inactive) in [3] and 1.3% (inactive) in [8]. For the same compound, the activity, negative = inhibition in [4] is -6.7% (inactive). The Potency result in experiment [6], in experiment [7] and in experiment [10] was “inactive” in each case. The max response in experiment [8] (setting [13]) was 1.53%; in experiment [8] (setting [14]), 3.53%. The result in experiment [9] was inactive.

As for `Cc1noc(C)c1C(=O)N1CCC[C@@]2(CCN(c3ccccn3)C2)C1`, the Potency in [1] was > 11.4 µM (inactive); in [5] it was > 46 µM (inactive). The activity change, negative = inhibition was -5.91% (inactive) in [2], -10.2% (inactive) in [3] and -1.14% (inactive) in experiment [8]. The activity, negative = inhibition in experiment [4] was -3.33% (inactive). Moreover, the Potency entry in [6] and in [7] was “inactive” throughout. Besides, the max response in experiment [8] (setting [13]) was found to be 20%; in experiment [8] (setting [14]), 24.9%. In addition, in [9], the outcome was inactive.

As to `CC(C)NC(=O)N1CC2(CCN(C(=O)c3cc(C(F)(F)F)cc(C(F)(F)F)c3)CC2)C1`, the Potency in experiment [1] is > 11.4 µM (inactive); in [5] it was > 46 µM (inactive); in [12], 0.251 µM (active). Besides, the activity change, negative = inhibition in [2] was -16.3% (inactive); in [3], 6.43% (inactive); in experiment [8], 0.828% (inactive). Besides, the activity, negative = inhibition in experiment [4] is -11.9% (inactive). Moreover, the Potency result in experiment [6] and in [7] was “inactive” in each case. For the same compound, the max response in experiment [8] (setting [13]) was found to be 11%; in experiment [8] (setting [14]), 13.7%. In [9], the outcome was inactive.

`CC(C)CN1CC[C@@]2(CCCN(C(=O)c3cccc(F)c3)C2)C1`: the results for the Potency in experiment [1] and in experiment [5] were > 11.4 µM (inactive) and > 46 µM (inactive), respectively. Also, the figures for the activity change, negative = inhibition in experiment [2], in experiment [3] and in experiment [8] were -9.55% (inactive), -0.696% (inactive) and 1.5% (inactive), respectively. The activity, negative = inhibition in experiment [4] was 6.14% (inactive). Further, the Potency result in [6] and in experiment [7] was “inactive” each time. Further, the max response in experiment [8] (setting [13]) was 13.4%; in [8] (setting [14]), 19.5%. Moreover, the outcome in experiment [9] was inactive.

`Cn1cccc1C(=O)N1CCC[C@@]2(CCN(C(=O)Nc3cccc(C#N)c3)C2)C1`: the figures for the Potency in [1] and in experiment [5] were > 11.4 µM (inactive) and > 46 µM (inactive), respectively. Besides, the figures for the activity change, negative = inhibition in experiment [2], in experiment [3] and in experiment [8] were -6.67% (inactive), 10.5% (inactive) and 5.85% (inactive), respectively. The activity, negative = inhibition in [4] is -3.81% (inactive). Besides, the Potency result in experiment [6], in [7] and in [11] was “inactive” each time. The max response in [8] (setting [13]) was determined as 14.3%; in experiment [8] (setting [14]), 24.9%. Also, the result in experiment [9] was inactive.

For the compound `CS(=O)(=O)N1CCC2(CC1)CN(Cc1ccc(C#N)cc1)C2`, the values for the Potency in experiment [1] and in [5] were > 11.4 µM (inactive) and > 46 µM (inactive), respectively. Moreover, the activity change, negative = inhibition is -16.8% (inactive) in [2], -16.5% (inactive) in experiment [3] and 4.04% (inactive) in experiment [8]. For the same compound, the Potency result in experiment [6] and in experiment [7] was “inactive” each time. Moreover, the max response was 9.72% in experiment [8] (setting [13]) and 16.5% in [8] (setting [14]). The outcome in experiment [9] was inactive.
